Assay results from the supplement of paper PMC12632987.
In all, about 2,300 sequences were measured (“median log2 fold change of GCK-ALFA target abundance (FLAG IP / Myc IP barcode read proportion)”: median about 0.095, lowest 2% from about -0.47 on). The full list was thinned out, with the lowest values kept by preference.

B1: LC3A_23_609 (protein)
chain: MYLIDFEVDLIGEPEEIEKIEKELLEALEEFLEENKDKIVDYEIEVEREELEDGRTYLSIRLKILIDGTREEAEALANEITTIASEIAPDAVISVEVEEV
B2: LC3A_147_509 (protein)
chain: YIVEIDIDLLVKNKVEEVKEKFKEIVEELKKKGYEVELEIEEEKIDENTYYVKVKITIKAETKEEAEEAANLTLDLLDKLEEELKEDILGSLISVEITEA
B3: LC3A_free_39_2183 (protein)
chain: SSEETKKLKEELLKLAEEEGEETKELAEKLIELIGEELERIKRLLELMKKLKEAGVDLKEALKEALELAEELKKKGKSKEEIAEAVLELMQDKYNLIPID
B4: LC3A_free_26_2149 (protein)
chain: DEFIDIVELDKAIDLLEELLKLLEENELASEEEKKLAKEALEEAKKETLESLKKALKLVEELLKLLKKNEKLPEETKKKLIKLAEEAIKHIKENIKIMES
B5: LC3A_3_1540 (protein)
chain: MDAAVAAALARLRAAGASAATLAAFEAAVAALRERGYDAALETLIAETDRLLGLSDALLLAFFEEVLELVETEDIDEEELIARIREIARTTLSEAEIEEL
B6: LC3A_28_1107 (protein)
chain: SSVDEENAKALAEAEKAAAAGEPAVITITVKSTDTQEDIDKKIETMEKIAEILKDVKDAAIIIDLDGEIPQEYLDKLADKGEEIEKKYPNITVIIALDEE
B7: LC3A_3_1662 (protein)
chain: AEELIEETLAWLREQGRSEETLEAAREAMTALKEKGYYEALETFAELLRELADLSDELLLELAEEVLELVETSDLDEESMTEEIREIARTIRSEAEIEEL
B8: LC3A_132_247 (protein)
chain: SEEELEKALEELKEILEKIVELLKAGKDPLPQIVKLEELAREIAKKLSLEETEKLVDEAIEYAEELFEKELDPNDEEARRTLDIIEMSLEGVLIEKELES
B9: LC3A_132_248 (protein)
chain: SEEELKEALEELKEILEKIVEALKNGEDPLPLIVELEEKALEIAEKLSLEETEELIDEAKEYAEELFEEELDPNDEEARRTLDIIEMLLDGVLIEKELKS
B10: LC3A_132_246 (protein)
chain: SEEEYKKALAELKEIIDKIVELLKEGKDPLPAIVELEEKAREIAEKLSLEETEKLVEETIEYAEKRFEEELDPNDEEARRTLDIIEMLLEGVLIEKELRS
B11: LC3A_28_830 (protein)
chain: SKIEERIAKFKAEAEAAKASQEPATLTITVTSEDTVEEAKKIAEAMKEEAEKLKDVPDIGIVIDTDGKIDPEVLKILTDTADEIEEKYPNVTVIIALPEE
B12: LC3A_23_622 (protein)
chain: MYKVTVEADTIATPEEAEKYIKLVKEKVEEIKEKYKDKIEEVKLEIEREELPDGTVYLHITVTIIVKDDEELAQKLKNELVDFFDKNIPNGVISYEIEKL
B13: LC3A_free_46_2410 (protein)
chain: YVAEIDVDALAETKEKAEEFAKKIEEAAKEIAKEYGIEVEIEVKISKDEDGTYFVEIEITLEAETKETLEKAVNELIDKIEEIAEELGVSIIISYEISEA
B14: LC3A_28_1055 (protein)
chain: SAVEEQIKKALEEAKELAAKGEEALIEIEIEEDDTEEDVEKKLKTIEEIAEINKDLPSTSIIVNVNNKNKEEVTKKFADLGDELEKKYPNVTVIIALSEE
B15: LC3A_28_1327 (protein)
chain: SELEEQLEKQRKEALELAEKGEDVLIEVTITPETTLEEAEELMEKLRELVKEVAPKVKVSIVVDVEGGVSQEVIDAIAEKADEIEKEYPNATVIIALDED
B16: LC3A_free_39_2199 (protein)
chain: SEEEEEEAEEEILELAEEEGEEALEAAEELLEELEGNLELVEAVLEQVKRAKEEGADVLELLKRLLELVRKLQEEGKSEEEIIEAIEEEADVIINLIPID
B17: LC3A_28_1010 (protein)
chain: MSVVEETKKEAEKALEEAKKGNDAYLEIKITKDTTLEEVKEIGKIIEETAKKISEIENVKLYIVVDDDSNEEKHNIILDKLDEIEKKYPNVSSIVAYTDE
B18: LC3A_3_1354 (protein)
chain: SEELIEEQIERLREAGFSEEVLEAARAAFEGLAAQGHEEGIELLTEALLKHKDAPEEKKLRVLNNLLAEVQANPNLTQEEVEELVKLADLDLAIEELDEE
B19: LC3A_132_313 (protein)
chain: SEKKYEEIKKKLEELLKEAEKNINDKEKVEELLKEIRKLLEEAEKELSPEQVKELYDFVADRLYKLSLKADEAGKEDVSLLLDAAAIEAASKALKAEKKI
B20: LC3A_28_1162 (protein)
chain: SAIEESIKAAFEELEKAIKEGKNGVITLKVPGDATEEDIERLIKALEEIAKKAEEHGINGILIDVDGGVKQEHIDRLAKAAEEIEKKYPKVTIIIALSDE
B21: LC3A_free_46_2347 (protein)
chain: YKAEIDIDLLAEDEETLKKAVEEIVEAAKKIAKKYNLKVNIEVEIEKLEDGSYYARIKITLEGETKEDVEAAVNELIDEIDKIAKKYNVAAIISYEIIKT
B22: LC3A_free_46_2352 (protein)
chain: VEAKIEIDLLADDKEKLEKAVEEIIKKIKEIAKKYGLEVEINYEISKLEDGSYYAKIEITLKGEDLEDVKKAVNELINEIEEIAEKYGVSAVISYEIEDV
B23: LC3A_free_0_2121 (protein)
chain: KKTVVELVVILDEKTSEEKAKEAYEELKEKAEELAEENGWEVEVKLDKVDGRHIITVTLTSDEPDIDKGLELERKLSEIAEEIAKKLGLDATIYSSVYLE
B24: LC3A_free_8_2531 (protein)
chain: NVQEMVDLALKELDKLEKIAVEKAKELGLSRTDILELELVIGSAKIDIIEASDKSVEEIYKLFKEELKEILEEAKKYGEELYKEVEKKAKEALKKMEEAK
B25: LC3A_28_1140 (protein)
chain: SALVEAAKAQIEADAEADKDEPEVLLRVTITSEMTVEQAREIMDHVEEVVEKLKDKEKIYIVVDATEPISQEVLDEIVERLEEIEKKYPNVSSIIALPED
B26: LC3A_28_1037 (protein)
chain: DELRRRAEEAVKEAEEQAKKGEEAVVTIKVGKLPTEEAKRIVREALERLIKISKKYGNVKISVVIDVDGDQELVDAIIDVAEEAEKKNPNLTVIIALSEE
B27: LC3A_23_605 (protein)
chain: MYKVEVIVDFIDKPEEAEKKVEELLKKVEELLKKHKDIVKDYEIKVTREALPDGTTYVEVEITIIIDGTKEEAEEIRNELESIASETLPNGVISSEVEEL
B28: LC3A_59_2035 (protein)
chain: SAEAEAAAARVRERGPSVDVVAEVFREVLEKNGLDPELARDLVAALVAVLVEAGLITAEEGAAIRAEADAAIDRLTDVDELVSELRVIILDALLKKNELE
B29: LC3A_141_361 (protein)
chain: ATKKETFTLTAKTEEEAIEVAEKIKEKIREFMEKTGAKEVKVTVTITAYNKKTGEVKTETIVETVTPENLDLFEEGLLIELLSYFEKGADEVKVTVTIES

target: MAP1LC3A, Q9H492; test: median log2 fold change of GCK-ALFA target abundance (FLAG IP / Myc IP barcode read proportion) (log2 ratio); each designed protein is fused to an ALFA-tag nanobody in HEK293 cells to bring the named protein to FLAG-tagged glucokinase (GCK); Myc marks an untargeted standard; higher = target protein stabilised (more abundant); conditions: target protein: 3xFLAG-MCP-GCK-ALFA reporter; HEK293 landing pad (RPLP)
Procedure: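 LABEL-seq trans screen in HEK293 landing-pad cells. Each de novo designed 100-aa effector handle, binding the indicated effector (E3 ligase, DUB or autophagy protein), is fused to a constant NbALFA target handle and induced with 2 ug/mL doxycycline. A FLAG-MCP-GCK-ALFA target and a Myc-MCP standard reporter were transfected, and after 48 h circRNA barcodes were recovered by anti-FLAG and anti-Myc IP and sequenced. The value is the median across barcodes (at least 3 per design) of log2(FLAG/Myc read-proportion ratio), with the two transfection replicates pooled. Negative values mean degradation and positive values mean stabilisation of the target.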

Row | Binder | median log2 fold change
1 | B1 | -0.664
2 | B2 | -0.0549
3 | B3 | 0.066
4 | B4 | -0.0408
5 | B5 | 0.222
6 | B6 | 0.154
7 | B7 | -0.0559
8 | B8 | -0.371
9 | B9 | -0.698
10 | B10 | -0.415
11 | B11 | 0.132
12 | B12 | -0.561
13 | B13 | 0.0318
14 | B14 | 0.0494
15 | B15 | -0.563
16 | B16 | 0.103
17 | B17 | -0.515
18 | B18 | 0.184
19 | B19 | -0.171
20 | B20 | -0.0306
21 | B21 | -0.556
22 | B22 | 0.204
23 | B23 | 0.00278
24 | B24 | -0.0124
25 | B25 | -0.0164
26 | B26 | -0.36
27 | B27 | -0.868
28 | B28 | 0.256
29 | B29 | -0.0634
